Test results as given in the supplement of paper PMC12350171.
Structures can show the parent of a compound that is named as a salt.

Columns and labels:
Settings in all cases: 20 µM
[1] = system: Salmonella enterica typhimurium; experiment: growth AUC normalised to DMSO control (fraction of control); higher = less growth inhibition, active = hit call of the paper
Summary of the method: (§1)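 Pathogens were passaged twice under anaerobic conditions, then inoculated into pre-reduced mGAM plates at a starting OD578 of 0.01, with compound at 20 μM and 1% DMSO, and sealed with breathable membranes. For Haemophilus parainfluenzae, the medium was supplemented with hemin and NAD. OD578 was read every hour for 24 h in three biological replicates. Growth-curve AUC was calculated by the trapezoidal rule up to the exponential-to-stationary transition and normalised to DMSO controls on the same plate.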

Shigella flexneri = experiment: as above
Summary of the method: as §1

Vibrio cholerae = experiment: as above
Summary of the method: as §1

[2] = system: Yersinia pseudotuberculosis; experiment: as above
Summary of the method: as §1

P. vulgatus RND KO = experiment: growth AUC normalised to DMSO control (median) (fraction of control); higher = less growth inhibition, active = hit call of the paper
Summary of the method: (§2)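 After two overnight anaerobic passages, strains were inoculated at OD578 0.01 into mGAM in 96-well plates containing approved-drug library compounds at 20 μM and 1% DMSO. Growth was followed by reading OD578 hourly for 24 h within an anaerobic incubator. Area under the curve, taken by the trapezoidal rule up to the start of stationary phase, was normalised to same-plate vehicle wells, and the median of three biological replicates is listed.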

P. vulgatus WT = experiment: as above
Summary of the method: as §2

[3] = system: S. enterica typhimurium WT; experiment: as above
Summary of the method: as §2

[4] = system: S. enterica typhimurium tolC KO; experiment: as above
Summary of the method: as §2

Measured: growth AUC normalised to DMSO control
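Throughout, for growth AUC normalised to DMSO control (median): active when median AUC fell below 0.1.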

C[C@@H](c1ncncc1F)[C@](O)(Cn1cncn1)c1ccc(F)cc1F [Voriconazole]
inactive: [1] 0.984 | Shigella flexneri 0.959 | Vibrio cholerae 0.955 | [2] 1 | P. vulgatus RND KO 1.02 | P. vulgatus WT 1.02 | [3] 1 | [4] 0.998

CCCC1C(=O)N2C(N(C)C)=Nc3ccc(C)cc3N2C1=O (stereo not given) [Azapropazone]
inactive: [1] 0.983 | Shigella flexneri 0.96 | Vibrio cholerae 0.958 | [2] 0.964 | P. vulgatus RND KO 0.993 | P. vulgatus WT 1 | [3] 1 | [4] 0.995

Cc1ncc([N+](=O)[O-])n1CC(O)CCl (stereo not given) [Ornidazole]
inactive: [1] 0.995 | Shigella flexneri 0.987 | Vibrio cholerae 1.01 | [2] 0.964 | [3] 0.99 | [4] 0.99
active: P. vulgatus RND KO 0.0124 | P. vulgatus WT 0.00943

O=C(c1ccccc1)c1ccc2n1CCC2C(=O)O (stereo not given) [Ketorolac tromethamine]
inactive: [1] 0.986 | Shigella flexneri 0.972 | Vibrio cholerae 0.97 | [2] 0.983 | P. vulgatus RND KO 0.997 | P. vulgatus WT 1.01 | [3] 1.01 | [4] 1

Clc1ccc(COC(Cn2ccnc2)c2ccc(Cl)cc2Cl)cc1 (stereo not given) [Econazole nitrate]
inactive: [1] 0.977 | Shigella flexneri 0.987 | Vibrio cholerae 0.962 | [2] 1.01 | P. vulgatus RND KO 0.899 | P. vulgatus WT 0.902 | [3] 1 | [4] 0.912

CN(C)CCC(c1ccc(Cl)cc1)c1ccccn1 (stereo not given) [Chlorpheniramine maleate]
inactive: [1] 0.987 | Shigella flexneri 0.94 | Vibrio cholerae 0.972 | [2] 0.956 | P. vulgatus RND KO 0.994 | P. vulgatus WT 0.987 | [3] 0.994 | [4] 0.996

CN1CCCCC1CCN1c2ccccc2Sc2ccc([S+](C)[O-])cc21 (stereo not given) [Mesoridazine besylate]
inactive: [1] 0.993 | Shigella flexneri 0.978 | Vibrio cholerae 0.949 | [2] 1.01 | P. vulgatus RND KO 0.941 | P. vulgatus WT 0.885 | [3] 0.997 | [4] 0.944

CNC1(C)C2CCC(C2)C1(C)C (stereo not given) [Mecamylamine hydrochloride]
inactive: [1] 1.02 | Shigella flexneri 1 | Vibrio cholerae 0.976 | [2] 1.02 | P. vulgatus RND KO 1.09 | P. vulgatus WT 1.09 | [3] 1.02 | [4] 1.02

OCCN1CCN(CC/C=C2/c3ccccc3Sc3ccc(Cl)cc32)CC1 [Zuclopenthixol dihydrochloride]
inactive: [1] 0.996 | Shigella flexneri 0.972 | Vibrio cholerae 0.946 | [2] 0.998 | P. vulgatus RND KO 0.928 | P. vulgatus WT 0.962 | [3] 0.992 | [4] 0.887

S=c1[nH]cnc2nc[nH]c12 [Mercaptopurine]
inactive: [1] 0.997 | Shigella flexneri 1.01 | Vibrio cholerae 1 | [2] 0.987 | P. vulgatus RND KO 1.01 | P. vulgatus WT 1 | [3] 1 | [4] 0.998

C[C@]12CC[C@@H]3c4ccc(O)cc4CC[C@H]3[C@@H]1CCC2=O [Estrone]
active: Vibrio cholerae 0.0258
inactive: [1] 0.984 | Shigella flexneri 0.96 | [2] 0.975 | P. vulgatus RND KO 0.977 | P. vulgatus WT 0.964 | [3] 0.999 | [4] 0.974

CC(C)(C)NCC(O)COc1cccc2c1CC(O)C(O)C2 (stereo not given) [Nadolol]
inactive: [1] 0.99 | Shigella flexneri 0.999 | Vibrio cholerae 1 | [2] 1 | P. vulgatus RND KO 1.02 | P. vulgatus WT 1.01 | [3] 1 | [4] 1

COc1ccc2cc(CCC(C)=O)ccc2c1 [Nabumetone]
inactive: [1] 1.03 | Shigella flexneri 0.998 | Vibrio cholerae 0.929 | [2] 0.999 | P. vulgatus RND KO 0.99 | P. vulgatus WT 1 | [3] 1 | [4] 0.963

N=C(N)NS(=O)(=O)c1ccc(N)cc1 [Sulfaguanidine]
inactive: [1] 1.01 | Shigella flexneri 0.98 | Vibrio cholerae 1.04 | [2] 1.04 | P. vulgatus RND KO 1.06 | P. vulgatus WT 1.05 | [3] 0.999 | [4] 1

CC1(C)OC(=O)NC1=O [Dimethadione]
inactive: [1] 0.972 | Shigella flexneri 0.995 | Vibrio cholerae 1.01 | [2] 0.998 | P. vulgatus RND KO 1.02 | P. vulgatus WT 1 | [3] 0.99 | [4] 0.997

Nc1ccc(C(=O)NCC(=O)O)cc1 [Aminohippuric acid]
inactive: [1] 1.03 | Shigella flexneri 0.989 | Vibrio cholerae 0.998 | [2] 0.997 | P. vulgatus RND KO 0.992 | P. vulgatus WT 1.01 | [3] 1.01 | [4] 0.999

CC[C@H]1OC(=O)[C@H](C)[C@@H](O[C@H]2C[C@@](C)(OC)[C@@H](O)[C@H](C)O2)[C@H](C)[C@@H](O[C@@H]2O[C@H](C)C[C@H](N(C)C)[C@H]2O)[C@](C)(O)C[C@@H](C)C(=O)[C@H](C)[C@@H](O)[C@]1(C)O [Erythromycin]
active: [1] 0.74 | Shigella flexneri 0.6 | Vibrio cholerae 0.0246 | [2] 0.767 | P. vulgatus RND KO 0.0145 | P. vulgatus WT 0.00909 | [4] 0.00339
inactive: [3] 0.811

CCOC(=O)[C@H](CCc1ccccc1)N[C@H]1CCc2ccccc2N(CC(=O)O)C1=O [Benazepril hydrochloride]
inactive: [1] 0.981 | Shigella flexneri 0.996 | Vibrio cholerae 1.01 | [2] 0.975 | P. vulgatus RND KO 1 | P. vulgatus WT 1 | [3] 1 | [4] 1

Nc1ncn(C2OC(CO)C(O)C2O)c(=O)n1 (stereo not given) [Azacytidine-5]
inactive: [1] 1.02 | Shigella flexneri 1.04 | Vibrio cholerae 1.02 | [2] 1.04 | P. vulgatus RND KO 0.999 | P. vulgatus WT 0.996 | [3] 0.977 | [4] 0.963

O=C(O[C@@H]1C[C@@H]2C[C@H]3C[C@H](C1)N2CC3=O)c1c[nH]c2ccccc12 [Dolasetron mesilate]
inactive: [1] 1.04 | Shigella flexneri 1.01 | Vibrio cholerae 0.999 | [2] 1.01 | P. vulgatus RND KO 1.02 | P. vulgatus WT 1.04 | [3] 1.01 | [4] 0.984

Cc1onc(-c2c(Cl)cccc2Cl)c1C(=O)N[C@@H]1C(=O)N2[C@@H]1SC(C)(C)[C@@H]2C(=O)O [Dicloxacillin sodium salt hydrate]
inactive: [1] 0.997 | Shigella flexneri 1.01 | Vibrio cholerae 1 | [2] 1.01 | [3] 1.01
active: P. vulgatus RND KO 0.081 | P. vulgatus WT 0.0487 | [4] 0.00514

CC(=O)O[C@]1(C(C)=O)CC[C@H]2[C@@H]3C=C(Cl)C4=CC(=O)[C@@H]5C[C@@H]5[C@]4(C)[C@H]3CC[C@@]21C [Cyproterone acetate]
inactive: [1] 1 | Shigella flexneri 1.01 | Vibrio cholerae 1 | [2] 0.994 | P. vulgatus RND KO 0.896 | P. vulgatus WT 0.907 | [3] 1 | [4] 0.953

CCOc1nc2cccc(C(=O)O)c2n1Cc1ccc(-c2ccccc2-c2nnn[nH]2)cc1 [Candesartan]
inactive: [1] 1.01 | Shigella flexneri 1.02 | Vibrio cholerae 1.04 | [2] 1.01 | P. vulgatus RND KO 1.01 | P. vulgatus WT 1 | [3] 1.01 | [4] 0.987

C=CC1=C(C(=O)O)N2C(=O)[C@@H](NC(=O)/C(=N\O)c3csc(N)n3)[C@H]2SC1 [Cefdinir]
active: [1] 0.00595 | Shigella flexneri 0.00663 | Vibrio cholerae 0.0728 | [2] 0.023 | P. vulgatus RND KO 0.0139 | P. vulgatus WT 0.0141 | [3] 0.0086 | [4] 0.00501

CCN(CC)CC(=O)Nc1c(C)cccc1C [Lidocaine hydrochloride]
inactive: [1] 0.999 | Shigella flexneri 1.02 | Vibrio cholerae 1.01 | [2] 1 | P. vulgatus RND KO 1.02 | P. vulgatus WT 1.03 | [3] 0.963 | [4] 0.996

CNCCC(Oc1ccc(C(F)(F)F)cc1)c1ccccc1 (stereo not given) [Fluoxetine hydrochloride]
inactive: [1] 0.996 | Shigella flexneri 1 | Vibrio cholerae 0.975 | [2] 0.991 | P. vulgatus RND KO 0.991 | P. vulgatus WT 0.997 | [3] 1.01 | [4] 0.934

Nc1nc(=O)[nH]cc1F [Flucytosine]
inactive: [1] 0.983 | Shigella flexneri 0.968 | Vibrio cholerae 0.961 | [2] 1.01 | P. vulgatus RND KO 0.996 | P. vulgatus WT 0.991 | [3] 1 | [4] 0.965

C[N+]1(C)CCC(=C(c2ccccc2)c2ccccc2)CC1 [Diphemanil methylsulfate]
inactive: [1] 0.987 | Shigella flexneri 1.01 | Vibrio cholerae 1.02 | [2] 1.02 | P. vulgatus RND KO 1.03 | P. vulgatus WT 1.02 | [3] 0.991 | [4] 1

CC(N)(Cc1ccc(O)c(O)c1)C(=O)O (stereo not given) [(L) Methyldopa]
inactive: [1] 1.01 | Shigella flexneri 1.01 | Vibrio cholerae 1.01 | [2] 0.973 | P. vulgatus RND KO 1.03 | P. vulgatus WT 1.05 | [3] 1.01 | [4] 1.01

CN[C@@H]1[C@H](O[C@H]2[C@H](O[C@H]3[C@H](O)[C@@H](O)[C@H](NC(=N)N)[C@@H](O)[C@@H]3NC(=N)N)O[C@@H](C)[C@]2(O)CO)O[C@@H](CO)[C@H](O)[C@H]1O [Dihydrostreptomycin sulfate]
inactive: [1] 0.994 | Shigella flexneri 1.01 | Vibrio cholerae 1.02 | [2] 0.973 | P. vulgatus RND KO 0.999 | P. vulgatus WT 1.02 | [3] 0.992 | [4] 0.989
